PubChem BioAssay (NCATS)
Inconclusive results are not listed. Entries that show only a call come without a potency. Calls of active or inactive are those of the source. Unless noted, the call rests on the fitted dose curve; in most records, active means well fitted curve in the direction sought with a large enough effect; inconclusive means small, poorly fitted or top-dose-only effect, or another doubt; inactive means no such curve, though single readings can be large; an effect the other way counts as inactive or inconclusive.

Key:
[1] = Cytometry Cell-Based qHTS for Inhibitors of the mTORC1 Signaling Pathway in MEF cells (AID 2668); further: potency means the concentration at half of the fitted maximal effect
Method in brief: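 Tsc2-/-, p53-/- MEFs re-expressing WT Tsc2; cpd 24 hrs, 37 degree Celsius; PFA fix, Alexa-488 p-rpS6 (Ser235/236) Ab 2 hrs RT, PI counterstain; Acumen 488nm scan; p-S6/PI ratio → % positive cells; PI count = viability.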

[2] = Validation screen for inhibitors of Lassa infection (AID 463096; calls by dose curve; further: potency means the concentration at half of the fitted maximal effect)
[3] = Validation screen for small molecules that induce DNA re-replication in MCF 10A normal breast cells (AID 463097); further: nearly all actives have a fitted effect of over 60% in size; further: potency means the concentration at half of the fitted maximal effect
Method in brief: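 Image-based qHTS: normal breast cells are incubated with compound for 48 hr, stained with Hoechst, and scanned for total nuclear fluorescence. Compounds raising the fraction of nuclei with elevated DNA content count as re-replication inducers.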

[4] = molecular target: DNA polymerase III PolC-type (Bacillus subtilis (strain 168)) (UniProt P13267); assay: qHTS Validation Assay for the Inhibitors of DNA Replication in Gram-Positive Bacteria (AID 485295); further: potency means the concentration at half of the fitted maximal effect
Method in brief: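 First, compound is mixed with the reconstituted replication complex and held at room temperature. Next, circular single-stranded M13Gori with nucleotides starts synthesis. Finally, PicoGreen in EDTA halts the reaction and stains double-stranded product for fluorescence reading.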

[5] = molecular target: Tumor susceptibility gene 101 protein (Homo sapiens) (UniProt Q99816); assay: qHTS Validation Assay for Iinhibitors of HIV-1 Budding by Blocking the Interaction of PTAP/TSG101 (AID 485342; calls by dose curve)
Method in brief: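 Binding of a FITC-tagged PTAP-motif peptide (50 nM) to the Tsg101 binding domain (10 uM) is monitored by fluorescence polarization. Compounds are pin-delivered before peptide addition, and incubation runs 20 min at room temperature.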

[6] = qHTS Validation Assay to Find Inhibitors of Chronic Active B-Cell Receptor Signaling (AID 485345; active means well fitted curve in the direction sought with a large enough effect in the main read-out, with a control signal flat, not every such curve was filed as active)
Method in brief: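 Read-out: ratio of filter-corrected green (IkappaBalpha fusion) to red (native) luciferase signal in doxycycline-induced TMD8 cells after 4 h at 37C. Titration spanned 46 uM–3 nM; Data were normalised to basal cells and 10 uM MG-132 wells.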

[7] = molecular target: Beta-2 adrenergic receptor (Homo sapiens) (UniProt P07550); assay: qHTS validation assay of beta-arrestin-biased ligands of beta2-adrenergic receptor (AID 485366)
Method in brief: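 Arrestin-recruitment (Tango) reporter: ligand-bound beta2-AR recruits beta-arrestin, releasing tTA, which upregulates luciferase. Titrations of up to 46 microM incubated 18 hr at 37 degrees C before luminescent readout.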

[8] = Quantitative high throughput screen for delayed death inhibitors of the malarial parasite plastid, 96 hour incubation (AID 488745); further: nearly all actives have a fitted effect of over 70% in size
Method in brief: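 Luciferase-expressing P. falciparum in erythrocytes (2% hematocrit, 0.1% parasitemia) incubated with compound for 96 h at 37 C, 5% CO2, in RPMI 1640 with 0.5% Albumax. Growth inhibition read as decreased luminescence.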

[9] = molecular target: Ubiquitin carboxyl-terminal hydrolase 2 (Homo sapiens) (UniProt O75604); assay: qHTS Validation Assay for Inhibitors of Ubiquitin-specific Protease USP2a Using CHOP2 as the Reporter (AID 463106)
Method in brief: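 10nM USP2 core + cpd, 30min RT; add 25nM Ub-CHOP2/25nM substrate; 60min RT; FI 485/531nm. Buffer Tris pH 8.0, CaCl2, BME, CHAPS. Norm. to NEM = 100% inhibition; time-zero read flags fluorescent artifacts.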

[10] = molecular target: ATP-dependent 6-phosphofructokinase (Trypanosoma brucei brucei) (UniProt O15648); assay: qHTS Validation Assay to Find Inhibitors of T. brucei phosphofructokinase (AID 485368); settings: T. brucei PFK enzyme assay, qHTS 7-point titration; at 57.5 µM (top of the series)
Method in brief: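 Steps: substrate mix (0.5 mM F6P, 0.1 mM ATP, MgCl2, TEA pH 8.0); compound; 1.25 nM T. brucei PFK; 45 min RT; ATP depletion 10 min; ADP-to-ATP detection 10 min; luminescence read; curve fitting and classification.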

Sequence of DNA polymerase III PolC-type (Bacillus subtilis (strain 168)) (P13267 whole entry, looked up): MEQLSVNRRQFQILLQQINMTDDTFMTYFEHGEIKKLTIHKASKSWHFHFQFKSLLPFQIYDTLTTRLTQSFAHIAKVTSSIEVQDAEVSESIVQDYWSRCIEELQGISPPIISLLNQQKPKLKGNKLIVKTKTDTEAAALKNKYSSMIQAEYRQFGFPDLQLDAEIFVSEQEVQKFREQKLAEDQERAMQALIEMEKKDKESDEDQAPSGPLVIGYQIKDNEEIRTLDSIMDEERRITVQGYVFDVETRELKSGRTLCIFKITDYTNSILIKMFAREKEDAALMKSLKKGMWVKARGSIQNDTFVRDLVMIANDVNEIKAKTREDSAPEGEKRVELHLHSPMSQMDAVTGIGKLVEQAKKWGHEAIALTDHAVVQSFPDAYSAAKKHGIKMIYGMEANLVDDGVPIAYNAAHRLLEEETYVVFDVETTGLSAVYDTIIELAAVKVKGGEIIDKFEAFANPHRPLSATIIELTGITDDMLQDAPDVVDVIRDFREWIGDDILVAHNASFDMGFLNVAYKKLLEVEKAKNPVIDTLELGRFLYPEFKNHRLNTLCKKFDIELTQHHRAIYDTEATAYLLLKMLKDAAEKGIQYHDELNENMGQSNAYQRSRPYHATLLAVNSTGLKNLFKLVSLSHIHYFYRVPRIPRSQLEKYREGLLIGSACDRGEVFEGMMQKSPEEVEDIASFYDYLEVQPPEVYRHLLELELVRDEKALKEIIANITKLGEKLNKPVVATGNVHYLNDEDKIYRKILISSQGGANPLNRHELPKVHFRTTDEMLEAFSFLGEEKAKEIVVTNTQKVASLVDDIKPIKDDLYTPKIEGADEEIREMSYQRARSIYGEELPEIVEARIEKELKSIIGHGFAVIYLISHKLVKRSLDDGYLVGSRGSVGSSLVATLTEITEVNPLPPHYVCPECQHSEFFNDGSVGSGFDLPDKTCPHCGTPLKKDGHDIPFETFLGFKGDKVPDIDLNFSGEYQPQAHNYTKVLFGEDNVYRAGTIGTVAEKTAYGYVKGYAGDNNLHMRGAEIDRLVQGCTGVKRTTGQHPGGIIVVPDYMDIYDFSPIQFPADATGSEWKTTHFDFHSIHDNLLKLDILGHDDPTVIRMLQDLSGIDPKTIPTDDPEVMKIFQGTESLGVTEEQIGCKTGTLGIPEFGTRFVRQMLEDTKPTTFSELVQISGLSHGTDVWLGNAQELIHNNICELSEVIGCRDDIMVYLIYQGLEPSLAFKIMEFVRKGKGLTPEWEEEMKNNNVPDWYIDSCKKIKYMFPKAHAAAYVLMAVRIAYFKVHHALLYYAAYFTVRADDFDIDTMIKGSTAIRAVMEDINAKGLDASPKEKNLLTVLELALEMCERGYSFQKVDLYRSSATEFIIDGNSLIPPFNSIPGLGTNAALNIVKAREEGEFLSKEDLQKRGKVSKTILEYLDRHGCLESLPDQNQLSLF
Sequence of Ubiquitin carboxyl-terminal hydrolase 2 (Homo sapiens) (O75604 whole entry, looked up): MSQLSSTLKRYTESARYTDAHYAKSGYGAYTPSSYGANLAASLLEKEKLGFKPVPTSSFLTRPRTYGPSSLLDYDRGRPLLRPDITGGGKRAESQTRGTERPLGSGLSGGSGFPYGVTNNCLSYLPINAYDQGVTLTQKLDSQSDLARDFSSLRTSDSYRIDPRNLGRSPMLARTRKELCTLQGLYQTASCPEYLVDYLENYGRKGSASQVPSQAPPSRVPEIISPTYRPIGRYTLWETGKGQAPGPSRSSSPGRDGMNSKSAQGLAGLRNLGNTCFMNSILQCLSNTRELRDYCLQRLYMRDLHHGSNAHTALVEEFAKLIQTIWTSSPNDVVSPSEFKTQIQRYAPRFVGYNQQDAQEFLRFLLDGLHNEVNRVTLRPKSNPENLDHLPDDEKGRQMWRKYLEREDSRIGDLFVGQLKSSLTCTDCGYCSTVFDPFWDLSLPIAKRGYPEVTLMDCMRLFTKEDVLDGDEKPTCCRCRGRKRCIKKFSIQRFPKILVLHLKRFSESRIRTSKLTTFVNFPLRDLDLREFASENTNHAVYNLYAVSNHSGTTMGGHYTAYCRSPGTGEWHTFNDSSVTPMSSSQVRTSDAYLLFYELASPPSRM
Sequence of ATP-dependent 6-phosphofructokinase (Trypanosoma brucei brucei) (O15648 whole entry, looked up): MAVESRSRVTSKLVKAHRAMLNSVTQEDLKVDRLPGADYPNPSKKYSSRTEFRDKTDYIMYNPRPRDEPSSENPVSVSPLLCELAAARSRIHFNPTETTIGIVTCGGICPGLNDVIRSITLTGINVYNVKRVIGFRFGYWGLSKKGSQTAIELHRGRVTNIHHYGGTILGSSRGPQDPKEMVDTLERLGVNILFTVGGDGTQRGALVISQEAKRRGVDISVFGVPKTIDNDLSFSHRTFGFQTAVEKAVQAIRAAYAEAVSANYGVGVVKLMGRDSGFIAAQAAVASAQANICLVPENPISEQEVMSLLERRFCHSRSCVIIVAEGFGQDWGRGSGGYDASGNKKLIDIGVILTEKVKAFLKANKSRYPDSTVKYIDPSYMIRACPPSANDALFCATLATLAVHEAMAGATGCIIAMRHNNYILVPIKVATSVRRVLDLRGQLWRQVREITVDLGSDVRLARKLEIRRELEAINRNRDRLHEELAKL
Sequence of Beta-2 adrenergic receptor (Homo sapiens) (P07550 whole entry, looked up): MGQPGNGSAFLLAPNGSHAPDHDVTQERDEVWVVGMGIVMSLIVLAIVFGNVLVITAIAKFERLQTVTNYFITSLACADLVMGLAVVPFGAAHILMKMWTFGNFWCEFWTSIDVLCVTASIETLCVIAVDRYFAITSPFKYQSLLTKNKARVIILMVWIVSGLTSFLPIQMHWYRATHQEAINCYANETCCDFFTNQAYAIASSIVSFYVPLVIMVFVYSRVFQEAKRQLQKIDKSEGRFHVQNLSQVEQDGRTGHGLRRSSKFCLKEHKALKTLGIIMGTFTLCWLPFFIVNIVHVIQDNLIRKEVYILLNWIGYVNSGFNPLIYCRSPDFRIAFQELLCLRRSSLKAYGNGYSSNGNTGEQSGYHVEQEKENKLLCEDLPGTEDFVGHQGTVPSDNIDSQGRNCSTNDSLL
Sequence of Tumor susceptibility gene 101 protein (Homo sapiens) (Q99816 whole entry, looked up, the tested form may be a part): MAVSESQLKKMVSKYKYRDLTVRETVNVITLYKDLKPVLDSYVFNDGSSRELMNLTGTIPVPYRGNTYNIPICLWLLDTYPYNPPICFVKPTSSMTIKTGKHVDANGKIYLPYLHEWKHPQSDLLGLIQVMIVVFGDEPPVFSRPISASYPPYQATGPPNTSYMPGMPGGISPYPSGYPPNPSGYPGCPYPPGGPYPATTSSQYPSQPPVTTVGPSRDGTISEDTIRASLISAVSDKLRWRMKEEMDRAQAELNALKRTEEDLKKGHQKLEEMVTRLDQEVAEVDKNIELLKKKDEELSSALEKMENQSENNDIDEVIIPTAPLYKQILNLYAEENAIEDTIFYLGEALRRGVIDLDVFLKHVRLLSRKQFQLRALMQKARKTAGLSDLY

Structure (SMILES): O=C1CCCN1CC#CCN1CCCC1
- Potency [1]: inactive
- Potency [2]: inactive
- Potency [3]: inactive
- Potency [4]: inactive
- outcome [5]: inactive
- outcome [6]: inactive
- outcome [7]: inactive
- Potency [8]: inactive

Structure (SMILES): NCCc1c[nH]c2ccccc12
- Potency [1]: inactive
- Potency [2]: inactive
- Potency [3]: inactive
- Potency [4]: inactive
- outcome [5]: inactive
- outcome [6]: inactive
- outcome [7]: inactive

Structure (SMILES): C=CCN1CC[C@]23CCCCC2[C@H]1Cc1ccc(O)cc13 (some centres undefined)
- Potency [1]: inactive
- Potency [2]: inactive
- Potency [3]: inactive
- Potency [4]: inactive
- outcome [5]: inactive
- outcome [6]: inactive

Structure (SMILES): O=C(O)[C@@H]1CCN1
- Potency [1]: inactive
- Potency [2]: inactive
- Potency [3]: inactive
- Potency [9]: inactive
- Potency [4]: inactive
- outcome [5]: inactive
- outcome [6]: inactive
- outcome [7]: inactive
- outcome [10]: inactive

Structure (SMILES): S=C(NC1CCCCC1)N1CCC(c2cnc[nH]2)CC1
- Potency [1]: inactive
- Potency [2]: inactive
- Potency [3]: inactive
- Potency [4]: inactive
- outcome [5]: inactive
- outcome [6]: inactive
- outcome [10]: inactive

Structure (SMILES): CC1=NN=C(c2ccc(N)cc2)c2cc3c(cc2C1)OCO3
- Potency [1]: inactive
- Potency [2]: inactive
- Potency [3]: inactive
- Potency [4]: inactive
- outcome [5]: inactive
- outcome [6]: inactive

Structure (SMILES): C[C@]12CCC3C(CC[C@H]4C[C@H](O)CC[C@]34C)C1CC[C@@H]2C(=O)CO (some centres undefined)
- Potency [1]: inactive
- Potency [2]: inactive
- Potency [3]: inactive
- Potency [9]: inactive
- Potency [4]: inactive
- outcome [5]: inactive
- outcome [10]: inactive

Structure (SMILES): Oc1ccc2c3c1O[C@H]1c4[nH]c5c(c4C[C@@]4(O)[C@@H](C2)N(CC2CC2)CC[C@]314)C[C@@]1(O)[C@H]2Cc3ccc(O)c4c3[C@@]1(CCN2CC1CC1)[C@H]5O4
- Potency [1]: inactive
- Potency [2]: inactive
- Potency [3]: inactive
- Potency [9]: inactive
- Potency [4]: inactive
- outcome [5]: inactive
- outcome [6]: inactive
- outcome [10]: inactive

Structure (SMILES): COc1cc(C(O)CN)ccc1O (centres undefined)
- Potency [1]: inactive
- Potency [2]: inactive
- Potency [3]: inactive
- Potency [4]: inactive
- outcome [5]: inactive
- outcome [6]: inactive
- outcome [10]: inactive

Structure (SMILES): NCc1cc(=O)[nH]o1
- Potency [1]: inactive
- Potency [2]: inactive
- Potency [3]: inactive
- Potency [4]: inactive
- outcome [5]: inactive
- outcome [6]: inactive

Structure (SMILES): CCCN1CCC[C@H](c2cccc(O)c2)C1
- Potency [1]: inactive
- Potency [2]: inactive
- Potency [3]: inactive
- Potency [4]: inactive
- outcome [5]: inactive
- outcome [6]: inactive
- outcome [10]: inactive

Structure (SMILES): Cc1nccc2c1[nH]c1ccccc12
- Potency [1]: inactive
- Potency [2]: inactive
- Potency [3]: inactive
- Potency [9]: inactive
- Potency [4]: inactive
- outcome [5]: inactive

Structure (SMILES): C[C@@H](N)C1CCC(C(=O)Nc2ccncc2)CC1 (some centres undefined)
- Potency [2]: inactive

Structure (SMILES): CCN1CCc2nc(N)oc2CC1
- Potency [2]: inactive

Structure (SMILES): Cc1c(C(=O)c2cccc3ccccc23)c2cccc3c2n1[C@H](CN1CCOCC1)CO3
- Potency [2]: inactive
- Potency [4]: inactive
- outcome [5]: inactive
- outcome [10]: inactive

Structure (SMILES): CC[C@@H]1C(=O)OC[C@@H]1Cc1cncn1C
- Potency [2]: inactive
- Potency [3]: inactive

Structure (SMILES): CC(C)(Sc1ccc(CCN(CCCCC2CCCCC2)C(=O)NC2CCCCC2)cc1)C(=O)O
- Potency [2]: inactive

Structure (SMILES): C[N+]1(C)C2CC(OC(=O)[C@H](CO)c3ccccc3)CC1C1OC12 (some centres undefined)
- outcome [10]: inactive

Structure (SMILES): COc1ccc2c(c[n+](C)c3c4cc5c(cc4ccc23)OCO5)c1OC
- Potency [1]: inactive
- Potency [2]: 10 µM (active)
- Potency [4]: 26.7 µM (active)
- outcome [5]: inactive
- outcome [7]: inactive

Structure (SMILES): CC(=O)Oc1ccccc1C(=O)O
- Potency [2]: inactive

Structure (SMILES): CS(=O)(=O)Nc1ccc([N+](=O)[O-])cc1Oc1ccccc1
- Potency [2]: inactive

Structure (SMILES): Clc1cnc(Oc2ccc(Oc3ncc(Cl)cc3Cl)cc2)c(Cl)c1
- Potency [1]: inactive
- Potency [2]: inactive
- Potency [3]: inactive
- Potency [4]: inactive
- outcome [5]: inactive
- outcome [6]: inactive
- outcome [10]: inactive

Structure (SMILES): Clc1ccc(C(c2ccc(Cl)cc2)n2cc[n+](CC(OCc3ccc(Cl)cc3Cl)c3ccc(Cl)cc3Cl)c2)cc1 (centres undefined)
- Potency [2]: 11.2 µM (active)
- Potency [3]: 11.2 µM (active)

Structure (SMILES): C/C=C(/C)C(=O)O[C@H]1C(C)=C2[C@H]([C@@H]1OC(=O)CCCCCCC)[C@@](C)(OC(C)=O)C[C@H](OC(=O)CCC)[C@@]1(O)[C@H]2OC(=O)[C@@]1(C)O
- Potency [1]: 0.0083 µM (active)
- outcome [5]: inactive

Structure (SMILES): O=C(N[C@H]1CN2CCC1CC2)c1ccc(Cl)cc1
- Potency [1]: inactive
- Potency [4]: inactive
- outcome [5]: inactive
- outcome [6]: inactive
- outcome [10]: inactive

Structure (SMILES): COC(=O)[C@@H](N)CCCN=C(N)N[N+](=O)[O-]
- Potency [1]: inactive
- Potency [4]: inactive
- outcome [5]: inactive
- outcome [6]: inactive
- outcome [10]: inactive

Structure (SMILES): CCc1c(C)[nH]c2c1C(=O)C(CN1CCOCC1)CC2 (centres undefined)
- Potency [2]: inactive

Structure (SMILES): CCN(CC)CCNC(=O)c1ccc(NC(C)=O)cc1
- Potency [2]: inactive

Structure (SMILES): CC1=C(/C=C/C(C)=C/C=C/C(C)=C/C(=O)O)C(C)(C)CCC1
- Potency [2]: inactive

Structure (SMILES): CC(C)C[C@H](NC(=O)[C@@H](O)[C@H](N)Cc1ccccc1)C(=O)O
- Potency [2]: inactive

Structure (SMILES): CC(C)c1ccc2c(c1)c(SC(C)(C)C)c(CC(C)(C)C(=O)O)n2Cc1ccc(Cl)cc1
- Potency [2]: inactive

Structure (SMILES): Cc1nc(-c2ccc(-c3ccc(C(=O)N4CCc5cc6c(cc54)C4(CCN(C)CC4)CO6)cc3)c(C)c2)no1
- Potency [2]: 10 µM (active)

Structure (SMILES): CN[C@@H]1C[C@@H](c2ccc(Cl)c(Cl)c2)c2ccccc21
- Potency [9]: inactive
- Potency [4]: inactive
- outcome [5]: inactive

Structure (SMILES): CC[C@H](CO)Nc1nc(NCc2ccccc2)c2ncn(C(C)C)c2n1
- Potency [2]: inactive

Structure (SMILES): CNCCc1ccc(O)c(O)c1
- Potency [1]: inactive
- Potency [2]: inactive
- Potency [4]: inactive
- outcome [5]: inactive
- outcome [6]: inactive

Structure (SMILES): CN[C@@H](C)[C@H](O)c1ccccc1
- Potency [2]: 10 µM (active)

Structure (SMILES): C[N+](C)(C)CC(=O)O
- Potency [2]: inactive
- Potency [3]: inactive

Structure (SMILES): CC[C@@]1(O)C(=O)OCc2c1cc1n(c2=O)Cc2cc3ccccc3nc2-1
- Potency [4]: inactive
- outcome [5]: inactive
- outcome [10]: inactive

Structure (SMILES): CCn1cc(C(=O)O)c(=O)c2cc3c(cc21)OCO3
- Potency [2]: inactive

Structure (SMILES): c1ccc(C2(c3ccccc3)CC2C2=NCCN2)cc1 (centres undefined)
- Potency [1]: inactive
- Potency [4]: inactive
- outcome [5]: inactive
- outcome [6]: inactive
- outcome [10]: inactive

Structure (SMILES): Cn1cnc(CCN)c1
- Potency [2]: inactive
- Potency [3]: inactive
- Potency [9]: inactive
- Potency [4]: inactive
- outcome [5]: inactive
- outcome [6]: inactive

Structure (SMILES): c1ccc(CCCN2CCN(CCOC(c3ccccc3)c3ccccc3)CC2)cc1
- Potency [9]: inactive
- Potency [4]: inactive
- outcome [5]: inactive
- outcome [6]: inactive

Structure (SMILES): NCCCC(N)(C(=O)O)C(F)F (centres undefined)
- Potency [2]: inactive

Structure (SMILES): NCCS
- Potency [2]: inactive

Structure (SMILES): CC(C)Oc1cccnc1N(C)C1CCN(Cc2ccccc2)CC1
- Potency [1]: inactive
- Potency [2]: inactive
- Potency [4]: inactive
- outcome [5]: inactive
- outcome [6]: inactive

Structure (SMILES): CC(C)(C)NCC(O)c1ccc(O)c(CO)c1 (centres undefined)
- Potency [2]: inactive

Structure (SMILES): CC[C@@H](C(N)=O)N1CCCC1=O
- Potency [1]: inactive
- Potency [4]: inactive
- outcome [5]: inactive
- outcome [6]: inactive
- outcome [10]: inactive

Structure (SMILES): CC(=O)[C@H]1CCC2C3CC[C@H]4C[C@H](O)CC[C@]4(C)C3CC[C@@]21C (some centres undefined)
- Potency [1]: inactive
- Potency [2]: inactive
- Potency [9]: inactive
- Potency [4]: inactive
- outcome [5]: inactive
- outcome [6]: inactive
- outcome [7]: inactive

Structure (SMILES): CN1C2CCC1CC(OC(=O)c1cc(Cl)cc(Cl)c1)C2 (centres undefined)
- Potency [2]: inactive
- Potency [4]: inactive
- outcome [5]: inactive
- outcome [10]: inactive

Structure (SMILES): CC(C[N+](C)(C)C)OC(N)=O (centres undefined)
- Potency [2]: inactive
